# aSyn 5UTR act – Activators via SNCA 5'UTR binding, MLPCN; AID 1814, 2009; alpha-synuclein 5'UTR reporter, activators screen; activity score, % (tested at 7.5 µM), hits read low; 300,000 tested, 7.1% active; in the data active = activity score below about -60%
# Active calls of the source: *. The list is a sample of the results.
SMILES,aSyn 5UTR act
Cc1cccc(CC(=O)NCC2CCCCC2)c1,-71*
O=C1c2ccccc2-c2nc3ccccc3cc21,-114*
Cc1ccc(NC(=O)c2cnccn2)c(Br)c1,-87*
O=C1C(=O)N(c2cccc(Cl)c2)C(c2ccccc2[N+](=O)[O-])/C1=C(\O)c1ccccc1 (stereo not given),-88*
CCOC(=O)Cc1c(C)nc2c(-c3ccccc3)c(-c3ccccc3)[nH]n2c1=O,-85*
CCc1ccc(CCC(=O)Nc2ccc(Cl)cc2)o1,-67*
O=C(COc1ccccc1)Nc1cccc(-c2nnc(-c3ccccc3)o2)c1,-64*
O=C(Nc1ccc(Br)cc1)c1cnc[nH]1,-107*
Cc1cc(C)cc(NS(=O)(=O)c2ccc3c(c2)c(=O)n(C)c(=O)n3C)c1,58
Cc1ccc(-n2ncc3c(NCc4ccco4)ncnc32)cc1C,-183*
O=C(NNC(=O)c1cc2ccccc2cc1O)c1cccs1,-193*
CSc1ccc(/C=N/NC(=O)c2ccc(O)cc2)cc1,-117*
COc1ccc(-c2cc3c(nn2)-c2ccccc2C3=O)cc1,98
CCOC(=O)CSc1nc(-c2ccncc2)ccc1C#N,-138*
COc1ccc(/C(C)=N/NC(=O)c2ccccc2OCc2ccccc2)c(OC)c1,-118*
O=C(N/N=C(\c1ccccc1)c1cccnc1)c1cccc(F)c1,80
CCOC(=O)c1cnc2ccc(Cl)cc2c1N1CCN(C)CC1,-97*
O=C(N/N=C/c1cccc2ccccc12)c1cccs1,-164*
CCN(CC)c1ccc(/C=C2\SC(=O)N(C(C)C)C2=O)o1,-103*
Cc1ccccc1N/N=C1\CCCNC1=O,-100*
CN(/N=C/c1cc([N+](=O)[O-])ccc1O)c1ccccc1,-159*
CC(/C=N/Nc1nc(C)cc(C)n1)=C\c1ccc(C(C)C)cc1,-153*
COc1cc(/C=N\Nc2nc3ccccc3o2)cc(OC)c1OC,-186*
COC(=O)c1sc2nc3c(cc2c1N)C(=O)CC(C)(C)C3,-69*
CCCCOc1ccc(-c2cn3ccccc3n2)cc1[N+](=O)[O-],-129*
SMILES,aSyn 5UTR act
CCC1CCCCN1CCCNC(=O)CC1Oc2ccccc2NC1=O (stereo not given),-75*
Nn1c(COc2ccc(Cl)cc2)nc2ccccc2c1=O,-67*
COc1ccc2cc(C#N)c(SCC(=O)Nc3nonc3C)nc2c1,-79*
c1csc(-c2cnc3ccccc3n2)c1,-108*
O=C(NCCc1ccccc1)C1=COCCO1,-129*
O=[N+]([O-])c1ccc(O)c(C=Nc2ccc3c(c2)OCO3)c1,-86*
COc1ccc(NC(=O)CCC(=O)Nc2ccc3nc(N4CCOCC4)cc(C)c3c2)c(OC)c1,-94*
COc1ccc(CCOC(=O)c2ccc(N)c([N+](=O)[O-])c2)cc1,-73*
CC(C)c1ccc2nc3sc(C(=O)N4CCc5ccccc5C4)c(N)c3cc2c1,-62*
O=C(N/N=C\c1cc2c(cc1Cl)OCO2)c1cccs1,-67*
Nc1n[nH]c(N)c1N=Nc1ccc(Cl)cc1,-131*
COc1ccc(C(=O)Cc2ccc(OC)c(OC)c2)cc1,-109*
Cc1cccc(Nc2ccc(NCc3ccccc3)nn2)c1,-110*
Nc1c2ccccc2nc2ccccc12,89
O=[N+]([O-])c1cc(-c2n(-c3ccccn3)c3ccccc3[n+]2-c2ccccn2)ccc1Cl,-88*
COc1ccc2nc(-c3ccccc3)[nH]c2c1,-71*
COC(=O)c1cccc(CSc2nc3ccccc3[nH]2)c1,-72*
CC(C)(C)c1nnc(NC(=O)c2cccs2)s1,-143*
O=[N+]([O-])c1ccccc1/C=N/N1CCN(c2ccccn2)CC1,-79*
Cc1cccnc1N(C(=O)Nc1cccc(Cl)c1)C1=NCC(C)(C)S1,-66*
CCOC(=O)C1CCCN(C(=O)CC(C)c2ccccc2)C1 (stereo not given),-115*
Cc1ccc(C(=O)Nc2cccc(C(=O)N3CCN(C)CC3)c2)cc1,-98*
Cc1ccc(-c2nc3ccccc3[nH]2)cc1NC(=S)NC(=O)c1ccccc1Br,-67*
Clc1ccc(SCc2cn3ccsc3n2)cc1,-236*
CC(C)c1ccc(C(=O)CSc2ncn[nH]2)cc1,-137*
SMILES,aSyn 5UTR act
COc1ccc(Cc2nc(-c3ccccc3)no2)cc1,-176*
O=C(COc1ccc(Cl)cc1Cl)Nc1ccccc1F,-175*
c1ccc(CSc2ncn(-c3ccccc3)n2)cc1,-138*
CC(C)(C)c1ccc(C(=O)c2c[nH]c(C(=O)O)c2)cc1,-102*
COc1ccc(NC(=O)Cn2nnc(-c3ccccc3NS(=O)(=O)c3ccc(OC)cc3)n2)cc1,107
O=C1C2C3C=CC(C3)C2C(=O)N1/N=C/c1ccc(-c2ccccc2[N+](=O)[O-])o1 (stereo not given),-77*
CCN(CC)c1ccc(/C=N/NC(=O)c2ccc3nc[nH]c3c2)c(O)c1,93
COc1ccccc1-c1nc(-c2ccc(C)nc2OC)no1,-114*
CCOC(=O)C(C(=O)OCC)C1N=C(N)N=C2Oc3ccccc3N21 (stereo not given),-163*
CCCCn1nnc(NC(=O)c2cc3ccccc3o2)n1,-137*

# Screens: PubChem BioAssay, Broad Institute
